{"source": "PubChem BioAssay AID1246", "about": "(Columbia University Molecular Screening Center, 2008)", "note": "In all, about 120,000 compounds went through this assay and about 840 (0.7%) were called active. For the sample, actives were picked, then their nearest neighbours and some compounds at random. Unmarked numbers belong to inactive results.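 Rule for the calls: active = inhibition above the batch mean plus 3 SD, and confirmed as a hit on visual image review (cut at about 43% in these data); inconclusive = passes the inhibition cutoff but fails visual image review; inactive = the rest.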"}
{"test": "E-selectin induction blockers in HUVEC – imaging, immunofluorescence, high content, primary screen (AID 1246);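 note: 0% = TNF-stimulated DMSO wells and 100% = unstimulated control wells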", "conditions": "HUVEC TNFa-induced E-selectin immunofluorescence, at 2 µM, stronger effect = higher value"}
{"smiles": "COc1ccc(Cc2nnc(NC(=O)Cc3cccs3)s2)cc1", "inhibition": "83.6% (active)"}
{"smiles": "CCN1CCN(CC(=O)Nc2sc3c(c2C#N)CCC3)CC1", "inhibition": "9.33%"}
{"smiles": "Cc1nccn1CCCNC(=O)CC1C(=O)NCCN1Cc1ccc(Cl)c(F)c1", "note": "(stereo not given)", "inhibition": "-5.16%"}
{"smiles": "Cc1ccc(C(=O)N/C(=C\\c2cccs2)C(=O)NCCc2ccccn2)cc1C", "inhibition": "-0.32%"}
{"smiles": "Cc1ccnc(NC(=O)CCCOc2ccccc2)c1", "inhibition": "4.53%"}
{"smiles": "CC12CCC(C(=O)N(NC(=O)c3ccccc3O)C1=O)C2(C)C", "note": "(stereo not given)", "inhibition": "-1.25%"}
{"smiles": "O=S(=O)(/N=C(/Nc1ccccc1)c1ccccc1)c1cccs1", "inhibition": "68.3% (active)"}
{"smiles": "Cc1cc(Cl)ccc1N1C(=O)CC(SCCC(=O)O)C1=O", "note": "(stereo not given)", "inhibition": "-14%"}
{"smiles": "Cc1ccc(C(=O)NC(=S)Nc2ccc(N3CCOCC3)cc2)cc1", "inhibition": "2.01%"}
{"smiles": "COc1ccc(-c2cc(C(F)(F)F)nc(NCc3cccnc3)n2)cc1", "inhibition": "6.81%"}
{"smiles": "CC(=O)c1ccc(N=C2SCCCN2C(=O)C2CCCCC2)cc1", "inhibition": "7.89%"}
{"smiles": "Cn1nc(-c2ccccc2)c(CO)c1Sc1ccccc1", "inhibition": "-21.3%"}
{"smiles": "CCOC(=O)COc1ccc([N+](=O)[O-])cc1", "inhibition": "7.8%"}
{"smiles": "COc1ccccc1CNC(=O)C1Cc2ccccc2C(=O)O1", "note": "(stereo not given)", "inhibition": "-3.67%"}
{"smiles": "Cn1cc(-c2ccccc2)cc(C#N)c1=O", "inhibition": "3.87%"}
{"smiles": "COc1cc(C=O)c(Br)cc1OCC(=O)NCc1ccccc1", "inhibition": "-19%"}
{"smiles": "CCCC(C)C(=O)NCc1ccncc1", "note": "(stereo not given)", "inhibition": "0.76%"}
{"smiles": "Cc1ccc(SCC(=O)NC(=O)NCc2ccco2)c(C)c1", "inhibition": "76% (active)"}
{"smiles": "CC(=O)c1ccc2c(ccc3ccccc32)c1", "inhibition": "22.7%"}
{"smiles": "O=C(Cn1nnc2ccccc2c1=O)NCc1ccc(Cl)cc1", "inhibition": "-24.9%"}
{"smiles": "CSc1nc(C)cc(SC(C(C)=O)C(=O)Nc2ccccc2)n1", "note": "(stereo not given)", "inhibition": "-11.9%"}
{"smiles": "CCOC(=O)C(C)n1cnc2sc(C)c(C)c2c1=O", "note": "(stereo not given)", "inhibition": "23.1%"}
{"smiles": "COc1ccc(S(=O)(=O)N2CCN(C(=O)c3cc(C)oc3C)CC2)cc1", "inhibition": "-37.8%"}
{"smiles": "Cc1cc(C)n2nc(SCC(N)=O)nc2n1", "inhibition": "-29.9%"}
{"smiles": "CC(=O)Nc1nc(N(C)C)nc(N(C)C)n1", "inhibition": "13.8%"}
{"smiles": "O=C(O)CCn1c(SCc2cc(=O)n3ccccc3n2)nc2ccsc2c1=O", "inhibition": "7.79%"}
{"smiles": "COc1ccc(C2CC(=O)n3c(nc4ccccc43)S2)cc1OC", "note": "(stereo not given)", "inhibition": "-0.21%"}
{"smiles": "COc1ccc(-c2nc3cnccn3c2NC(C)(C)CC(C)(C)C)cc1O", "inhibition": "78.6% (active)"}
{"smiles": "CCCOc1ccc(C(=O)NCCc2ccccc2)cc1", "inhibition": "-42.2%"}
{"smiles": "CCOC(=O)c1sc(NC(=O)CSc2nnc(-c3ccco3)o2)c(C(=O)OCC)c1C", "inhibition": "-40.2%"}
{"smiles": "C=CCC(C(=O)c1ccccc1)[N+](C)(C)CC=C", "note": "(stereo not given)", "inhibition": "-21.6%"}
{"smiles": "CC(=O)c1cccc(NC(=O)Nc2ccc(C)cc2)c1", "inhibition": "8.52%"}
{"smiles": "Cc1cc(NC(=O)CCC(=O)N(CC(=O)NCC2CCCO2)c2ccccc2C)no1", "note": "(stereo not given)", "inhibition": "66.4% (active)"}
{"smiles": "CC1CCCN(CC(O)COc2ccc3c(c2)OCO3)C1", "note": "(stereo not given)", "inhibition": "11.9%"}
{"smiles": "CCn1c(SC)nc(O)c(C(c2ccc(OC)c(O)c2)c2c(O)nc(SC)n(CC)c2=O)c1=O", "inhibition": "-24.8%"}
{"smiles": "O=C1/C(=C\\c2ccccc2Cl)SC(=S)N1CCC(=O)N1CCCc2ccccc21", "inhibition": "-3.4%"}
{"smiles": "CCOC(=O)N1CCN(CCC(=O)Nc2cc(OC)ccc2OC)CC1", "inhibition": "-40.9%"}
{"smiles": "COc1ccc(Cn2c(=O)cc(C)[nH]c2=S)cc1", "inhibition": "5.51%"}
{"smiles": "CC(=O)Nc1ccccc1Sc1ccc2c3c(cccc13)C(=O)N(c1ccc(C)cc1)C2=O", "inhibition": "62.1% (active)"}
{"smiles": "Cc1ccc(N2CCN(/N=C/c3cccs3)CC2)cc1", "inhibition": "58.4% (active)"}
{"smiles": "Nc1ccc(S(=O)(=O)Nc2nccc(/C=C/c3ccc(Br)s3)n2)cc1", "inhibition": "11.1%"}
{"smiles": "CCCCN(C(=O)/C=C/c1ccco1)c1c(N)n(CC(C)C)c(=O)[nH]c1=O", "inhibition": "7.93%"}
{"smiles": "O=C(N/N=C/c1cc2c(cc1Br)OCO2)C1COc2ccccc2O1", "note": "(stereo not given)", "inhibition": "-17.4%"}
{"smiles": "O=C(/C=C/c1ccccc1Cl)Nc1ccc(S(=O)(=O)Nc2ncccn2)cc1", "inhibition": "-13.4%"}
{"smiles": "CCN(CC)S(=O)(=O)c1ccc(N(C)CCc2ccc(OC)c(OC)c2)nc1", "inhibition": "0.93%"}
{"smiles": "Cc1cc(C)n(Cc2cnc(N3CCOCC3)s2)n1", "inhibition": "1.48%"}
{"smiles": "COc1cccc(C(=O)Oc2cc(C)[nH]c(=O)c2[N+](=O)[O-])c1", "inhibition": "21.9%"}
{"smiles": "CCOC(=O)N1CCN(C(=O)CSc2nc(C)nc3c2c(=O)n(C)c(=O)n3C)CC1", "inhibition": "-25%"}
{"smiles": "O=C(CSc1nnc(-c2ccco2)n1Cc1ccccc1)NC(=O)NCc1ccco1", "inhibition": "-1.5%"}
{"smiles": "CSc1nc2nc(-c3cccc(C(F)(F)F)c3)ccn2n1", "inhibition": "-26.4%"}
